The values below come from PubChem BioAssay (NCI).

Common to all, as to assay: NCI-60 one-dose screen, 48 h (100 = growth as untreated, 0 = no growth, -100 = all killed)
Holding throughout (conditions): 10 µM unless noted

In test [1] the test system is SK-MEL-2 melanoma.
Test [2] concerns SN12C renal.
Test [3] deals with UO-31 renal.
For test [4], the system named is TK-10 renal.
The subject of test [5] is ACHN renal.
For test [6], the system named is A498 renal.
The test system of test [7] is CCRF-CEM leukemia.
For test [8], the system named is MOLT-4 leukemia.
The subject of test [9] is SR leukemia.
Test [10] deals with RPMI-8226 leukemia.
Test [11] deals with OVCAR-5 ovarian.
For test [12], the system named is SK-OV-3 ovarian.
Test [13] deals with IGROV1 ovarian.
The subject of test [14] is OVCAR-3 ovarian.
Test [15] concerns HS 578T breast.
Test [16] has as its system NCI/ADR-RES ovarian.
In test [17] the test system is CAKI-1 renal.
Test [18] concerns OVCAR-8 ovarian.
Test [19] deals with OVCAR-4 ovarian.

Molecules are shown by their SMILES. The panel holds about 83,000 compounds, 20% with a hit somewhere; the sample as a whole holds those more often.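 Negative percent growth values reflect cell death: -40 means 40% of the cells present at the start died, and -100 means all died.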 A number with no mark means an inactive call. The source made the active and inactive calls. Rule for the calls: active = growth percent below 10; inactive = the rest.

Regarding `COc1cc2c3c(c(=O)oc2cc1OS(=O)(=O)c1ccc(C(F)(F)F)cc1)CCCCC3`, the growth is 90.5% in test [1]; 89.7% in test [2]; 92.6% in test [3]; 122% in test [4]; 72.5% in [5]; 86.3% in test [6]. Besides, the growth is 90.2% in test [7]; 95.9% in test [8]; 58.6% in test [9]; 84.8% in test [10]; 79.6% in test [11]; 83% in test [12]. The growth in test [13] is 86.7%; in test [14], 87.9%; in test [15], 56.4%; in test [16], 76.3%.
Regarding `COc1ccc(NC(=O)CSc2nc3ccccc3c(=O)n2-c2ccccc2C(F)(F)F)c(OC)c1OC`, the growth was 121% in test [1]; 93% in [2]; 91.9% in [3]; 99.2% in [5]; 98.4% in test [17]; 74.8% in test [6]. In addition, the growth in test [7] was 101%; in test [8], 107%; in test [9], 103%; in test [10], 93.1%; in test [18], 98%; in test [11], 97.5%. Besides, the growth in test [19] was 97.3%; in test [12] it was 89.4%; in test [13], 127%; in test [14], 104%; in [16], 102%.
Consider `COC(=O)c1cc(-c2cccs2)c(C#N)c(N)c1C#N`, for which the growth was 112% in [1]; 102% in [2]; 92.7% in test [3]; 116% in test [4]; 107% in [5]; 104% in [6]. The growth in test [7] is 92.5%; in test [8] it was 98.1%; in test [9], 94.5%; in [10] it was 99.7%; in test [18], 98.9%; in test [11], 105%. For the same molecule, the growth was 101% in [12]; 94.2% in test [13]; 108% in test [14]; 102% in test [15]; 106% in test [16].
In the case of `Cc1ccc(Oc2nc3ccccc3cc2-c2nnc(Cn3c(COc4ccccc4)nc4ccccc43)o2)cc1`, the growth in [1] is 89.8%; in [2], 29.4%; in test [3] it was 8.45% (active); in [4], 77.1%; in [5] it was 49.9%; in [6], 54.1%. Moreover, the growth was 0.728% (active) in test [7]; -13.8% (active) in [8]; -7.62% (active) in test [9]; -4.32% (active) in test [10]; 25.5% in test [18]; 87.7% in test [11]. Also, the growth was 53.9% in test [19]; 77.3% in test [12]; 37.8% in test [13]; 35.7% in [14]; 72.4% in test [15]; 34.6% in test [16].
As to `COc1ccc(-c2nc(-c3nc4ccc(F)cc4[nH]3)cc3c2[nH]c2ccccc23)cc1`, the growth in test [1] was 29.4%; in [2], 23.1%; in test [3] it was 7.03% (active); in [5] it was 32.1%; in test [17], 15.2%; in test [6], 26.4%. In addition, the growth in test [7] is 17.6%; in test [8] it was 22.5%; in test [9] it was 15.5%; in test [10], -5.03% (active); in test [18], 13.6%; in test [11], 77.8%. Moreover, the growth in test [19] is 45.8%; in test [12], 87%; in test [13], 27%; in [14] it was 42.3%; in test [15], 42.4%; in test [16] it was 19.7%.
Regarding `O=c1oc2cc(OS(=O)(=O)c3ccccc3)c(Cl)cc2c2c1CCCCCC2`, the growth in test [1] was 106%; in [2], 87.2%; in [3], 71.5%; in test [4], 111%; in test [5], 88.2%; in [6], 86.1%. In addition, the growth in [7] was 81%; in test [8], 77.4%; in test [9], 63.4%; in [10], 75.2%; in test [18] it was 89.2%; in test [11] it was 90.1%. For the same molecule, the growth in [12] was 106%; in test [13], 84.3%; in [14] it was 91.3%; in [15], 88.6%; in test [16], 67.4%.
In the case of `COc1ccc(/C=C/C(=O)c2cccc(B(O)O)c2)cc1O`, the growth in test [1] is 107%; in test [2] it was 28.7%; in test [3] it was 19.9%; in test [4], 99.3%; in test [5], 60.6%; in test [6], 52.1%. Further, the growth in test [7] was 37.3%; in [8] it was 46.6%; in [9], 6.45% (active); in test [10], 5.96% (active); in [18], 60.1%; in test [11], 88.4%. Moreover, the growth in test [19] is 73.9%; in [12], 58.1%; in [13], 18.2%; in test [14], -6.95% (active); in [15] it was 32.9%; in test [16], 48.9%.
For the molecule `COc1ccc(/C=C/C(=O)c2ccc(B(O)O)cc2)cc1O`, the growth is 92.2% in test [1]; 86.7% in [2]; 60.8% in [3]; 104% in test [4]; 93.9% in test [5]; 61.8% in test [6]. For the same molecule, the growth in test [7] was 82.6%; in test [8] it was 82.3%; in [9] it was 19.6%; in [10], 6.12% (active); in [18], 89.9%; in test [11], 88.2%. Further, the growth was 114% in [19]; 82.7% in test [12]; 56.2% in test [13]; 58.5% in [14]; 70.7% in [15]; 92.3% in test [16].
For `COc1cc(C(=O)/C=C/c2cc(C(=O)c3cc(OC)c(OC)c(OC)c3)ccc2OC)ccc1N`, the growth in [1] was -38.6% (active); in test [2], 18.8%; in [3] it was -86.7% (active); in test [4], 13.1%; in [5], -88.5% (active); in [6] it was -6.91% (active). The growth was -10.7% (active) in test [7]; 4.31% (active) in test [8]; -7.95% (active) in [9]; -9.87% (active) in [10]; 4.2% (active) in test [18]; -54.1% (active) in test [11]. The growth in test [12] was 32.5%; in test [13], -12.7% (active); in test [14] it was -53% (active); in test [15] it was 46.1%; in test [16], 1.57% (active).
